{"source": "PubChem BioAssay (NCATS)", "key": {"[1]": {"molecular_target": "Guanine nucleotide-binding protein G(i) subunit alpha-1 (Homo sapiens) (UniProt P63096)", "sequence (P63096 whole entry, looked up)": "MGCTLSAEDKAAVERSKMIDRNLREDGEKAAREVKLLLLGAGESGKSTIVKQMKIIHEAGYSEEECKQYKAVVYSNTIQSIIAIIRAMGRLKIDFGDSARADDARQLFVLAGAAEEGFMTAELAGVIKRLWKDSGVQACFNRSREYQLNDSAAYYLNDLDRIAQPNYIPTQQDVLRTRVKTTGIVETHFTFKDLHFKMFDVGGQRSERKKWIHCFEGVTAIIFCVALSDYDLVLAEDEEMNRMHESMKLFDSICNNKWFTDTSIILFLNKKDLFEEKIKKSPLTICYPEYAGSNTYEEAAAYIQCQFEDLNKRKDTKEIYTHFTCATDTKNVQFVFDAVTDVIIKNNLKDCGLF", "experiment": "qHTS Assay for Inhibitors of RGS12 GoLoco Motif Activity (Green Fluorophore) (AID 879);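 also: negative values mean loss of peptide binding seen as reduced polarization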", "summary_of_the_method": "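A drop in FITC polarization marked displacement of the FITC-tagged RGS12 GoLoco peptide (10 nM) from Gαi1 (50 nM). Compounds were incubated 10 min at room temperature in Tris pH 7.5 buffer containing 150 mM NaCl, 0.1 mM GDP and 0.05% NP40; unlabeled peptide titration served as control.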"}, "[2]": {"molecular_target": "Rap guanine nucleotide exchange factor 3 (Homo sapiens) (UniProt O95398)", "sequence (O95398 whole entry, looked up)": "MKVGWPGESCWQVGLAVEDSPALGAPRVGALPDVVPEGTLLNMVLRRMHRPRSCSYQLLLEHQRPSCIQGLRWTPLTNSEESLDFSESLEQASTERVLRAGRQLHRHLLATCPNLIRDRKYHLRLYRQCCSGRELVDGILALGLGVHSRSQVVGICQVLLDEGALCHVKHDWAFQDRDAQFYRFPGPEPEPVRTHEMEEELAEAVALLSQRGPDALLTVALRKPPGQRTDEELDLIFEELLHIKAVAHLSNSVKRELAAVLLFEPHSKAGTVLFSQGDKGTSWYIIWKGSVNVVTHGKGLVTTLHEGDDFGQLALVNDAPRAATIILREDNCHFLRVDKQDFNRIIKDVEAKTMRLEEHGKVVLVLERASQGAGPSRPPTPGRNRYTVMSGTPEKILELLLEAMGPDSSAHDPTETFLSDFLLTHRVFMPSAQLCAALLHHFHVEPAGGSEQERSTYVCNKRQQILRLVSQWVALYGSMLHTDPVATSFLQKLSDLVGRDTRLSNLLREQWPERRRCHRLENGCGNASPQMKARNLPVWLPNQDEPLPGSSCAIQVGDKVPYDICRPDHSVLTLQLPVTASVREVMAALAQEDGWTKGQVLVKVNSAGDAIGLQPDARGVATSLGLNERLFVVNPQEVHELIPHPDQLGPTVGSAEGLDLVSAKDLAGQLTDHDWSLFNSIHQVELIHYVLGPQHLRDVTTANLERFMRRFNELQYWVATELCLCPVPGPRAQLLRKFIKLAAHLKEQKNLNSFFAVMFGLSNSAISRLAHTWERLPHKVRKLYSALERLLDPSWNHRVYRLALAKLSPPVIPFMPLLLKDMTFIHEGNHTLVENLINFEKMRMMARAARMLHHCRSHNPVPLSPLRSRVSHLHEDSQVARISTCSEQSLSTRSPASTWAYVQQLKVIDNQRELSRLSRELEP", "experiment": "Confirmatory qHTS for antagonist of cAMP-regulated guanine nucleotide exchange factor 3 (EPAC1) (AID 1645880); also: nearly all actives have a fitted effect of over 55% in size", "summary_of_the_method": "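Released BODIPY-GDP fluoresces less than Rap1-bound BODIPY-GDP; the signal is followed at 480/540 nm at 5-min intervals over 30 min, after 5 min at room temperature. Reactions contain 100 nM EPAC1, 250 nM RAP1B-BODIPY-GDP and 50 uM GDP; results are normalized to ATA and DMSO.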"}}, "note": "Inconclusive results are not listed. Entries that show only a call come without a potency. Active and inactive are the calls of the source. Calls follow the shape of the dose curve; as a rule, active = well fitted curve in the direction sought with a large enough effect; inconclusive = small, poorly fitted or top-dose-only effect, or another doubt; inactive = no such curve, though single readings can be large; an effect the other way counts as inactive or inconclusive."}
{"smiles": "CC(C)=CCC/C(C)=C/CC/C(C)=C/CSc1ccccc1C(=O)O", "values": [{"measurement": "outcome", "setting": "[1]", "result": "inactive"}]}
{"smiles": "C#C[C@]1(OC(C)=O)CC[C@H]2[C@@H]3CCC4=CC(=O)CC[C@@H]4[C@H]3CC[C@@]21C", "values": [{"measurement": "Potency", "setting": "[2]", "result": "inactive"}]}
